Records with an inconclusive call do not appear. Active and inactive are the calls of the source. Calls follow the shape of the dose curve; as a rule, active = well fitted curve in the direction sought with a large enough effect in the repeat runs; inconclusive = weak or mixed curves; inactive = no such curve, though single readings can be large; an effect the other way counts as inactive or inconclusive.
Key:
[1] = biological target: Cytochrome P450 2D6 (Homo sapiens) (UniProt P10635); test: Cytochrome P450 Family 2 Subfamily D Member 6 (CYP2D6) small molecule antagonists: luciferase reporter qHTS assay (AID 1671196); also: series mostly up to about 120 µM; nearly all actives have a fitted effect of over 50% in size
Summary of the method: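 Each well received CYP2D6 with its proluciferin substrate and chemical, sat 10 min, then got NADPH regeneration solution for 1 h at room temperature. Luminescence in RLU served as the activity measure.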

[2] = biological target: Cytochrome P450 2C19 (Homo sapiens) (UniProt P33261); test: Cytochrome P450 Family 2 Subfamily C Member 19 (CYP2C19) small molecule antagonists: luciferase reporter qHTS assay (AID 1671197); also: nearly all actives have a fitted effect of over 65% in size; also: potency is read from the fitted curve at half-maximal effect; as to activity change, negative = inhibition: series mostly up to about 120 µM
Summary of the method: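 Enzyme-substrate mix with proluciferin substrate (P450-Glo CYP2C19 system) preincubated with compounds 10 min at room temperature; NADPH regeneration solution added, 37C for 1 h; detection reagent stops reaction, luminescence read after 20 min. Ketoconazole positive control.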

[3] = biological target: Cytochrome P450 2C9 (Homo sapiens) (UniProt P11712); test: Cytochrome P450 Family 2 Subfamily C Member 9 (CYP2C9) small molecule antagonists: luciferase reporter qHTS assay (AID 1671198); also: nearly all actives have a fitted effect of over 50% in size; also: potency is read from the fitted curve at half-maximal effect; as to activity change, negative = inhibition: series mostly up to about 120 µM
Summary of the method: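 Enzyme-substrate mix preincubated with compound 10 min at room temperature; reaction started with NADPH regeneration solution, 1 h 37C. Luminescent luciferin product read after 20 min detection reagent.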

[4] = biological target: Voltage-gated inwardly rectifying potassium channel KCNH2 (Homo sapiens) (UniProt Q12809); test: Human Ether-a-go-go-Related Gene (hERG) channel small molecule antagonists: fluorescence cell-based qHTS assay (AID 1671200);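 also: hERG-expressing U2OS cells given a thallium stimulus after FluxOR II dye loading; series mostly up to about 77 µM; nearly all actives have a fitted effect of over 50% in size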
Summary of the method: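 First, 1000 cells per well are seeded and cultured overnight at 37 C. Next, FluxOR II dye is loaded for 1 h at room temperature, protected from light. After 10 more minutes, stimulus is added and fluorescence is read.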

[5] = biological target: Cytochrome P450 3A4 (Homo sapiens) (UniProt P08684); test: Cytochrome P450 Family 3 Subfamily A Member 4 (CYP3A4) small molecule antagonists: luciferase reporter qHTS assay (AID 1671201); also: nearly all actives have a fitted effect of over 50% in size; also: potency is read from the fitted curve at half-maximal effect; as to activity change, negative = inhibition: series mostly up to about 120 µM
Summary of the method: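 Enzyme and proluciferin substrate are mixed with test chemicals for 10 min, then NADPH regeneration system drives turnover for 1 h at room temperature. A detection reagent halts the reaction; luminescence after 20 min gives relative activity.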

[6] = biological target: Cytochrome P450 1A2 (Homo sapiens) (UniProt P05177); test: Cytochrome P450 Family 1 Subfamily A Member 2 (CYP1A2) small molecule antagonists: luciferase reporter qHTS assay (AID 1671199); also: nearly all actives have a fitted effect of over 50% in size; also: potency is read from the fitted curve at half-maximal effect; as to activity change, negative = inhibition: series mostly up to about 120 µM
Summary of the method: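 Enzymatic CYP1A2 assay, human, luminescent: 10 min compound–enzyme–substrate preincubation, 1 h NADPH-dependent turnover, 20 min detection step, room temperature throughout. Reduced light indicates lower CYP1A2 activity.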
% is scaled to controls: 0 for no effect and ±100 for the full control effect.

Chain of Cytochrome P450 2D6 (Homo sapiens) (P10635 whole entry, looked up): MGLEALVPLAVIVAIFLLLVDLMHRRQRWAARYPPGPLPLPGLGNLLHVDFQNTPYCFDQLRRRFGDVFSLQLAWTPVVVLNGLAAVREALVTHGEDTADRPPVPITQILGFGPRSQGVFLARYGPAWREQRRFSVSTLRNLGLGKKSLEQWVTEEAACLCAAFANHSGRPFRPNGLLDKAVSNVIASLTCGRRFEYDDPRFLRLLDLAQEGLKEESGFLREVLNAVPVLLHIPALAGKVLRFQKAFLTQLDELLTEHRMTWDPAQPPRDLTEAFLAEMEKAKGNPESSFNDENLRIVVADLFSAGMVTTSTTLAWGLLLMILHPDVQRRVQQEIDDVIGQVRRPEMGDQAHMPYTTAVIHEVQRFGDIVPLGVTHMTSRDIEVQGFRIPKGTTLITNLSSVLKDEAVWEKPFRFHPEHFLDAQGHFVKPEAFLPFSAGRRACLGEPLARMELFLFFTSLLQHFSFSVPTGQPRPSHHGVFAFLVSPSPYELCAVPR
Chain of Cytochrome P450 2C9 (Homo sapiens) (P11712 whole entry, looked up): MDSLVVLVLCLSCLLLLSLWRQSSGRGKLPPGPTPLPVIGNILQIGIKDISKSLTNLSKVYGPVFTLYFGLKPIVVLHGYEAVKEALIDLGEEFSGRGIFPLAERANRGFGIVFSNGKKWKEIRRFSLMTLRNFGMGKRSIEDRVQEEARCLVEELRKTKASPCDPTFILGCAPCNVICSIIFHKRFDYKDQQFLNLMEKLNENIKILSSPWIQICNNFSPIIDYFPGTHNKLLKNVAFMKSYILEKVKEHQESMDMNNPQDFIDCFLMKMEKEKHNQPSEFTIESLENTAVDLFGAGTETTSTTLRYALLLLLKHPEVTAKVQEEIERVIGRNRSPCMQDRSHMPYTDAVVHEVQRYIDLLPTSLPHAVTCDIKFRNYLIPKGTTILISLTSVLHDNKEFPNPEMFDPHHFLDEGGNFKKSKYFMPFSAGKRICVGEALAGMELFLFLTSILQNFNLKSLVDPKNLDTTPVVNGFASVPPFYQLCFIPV
Chain of Cytochrome P450 2C19 (Homo sapiens) (P33261 whole entry, looked up): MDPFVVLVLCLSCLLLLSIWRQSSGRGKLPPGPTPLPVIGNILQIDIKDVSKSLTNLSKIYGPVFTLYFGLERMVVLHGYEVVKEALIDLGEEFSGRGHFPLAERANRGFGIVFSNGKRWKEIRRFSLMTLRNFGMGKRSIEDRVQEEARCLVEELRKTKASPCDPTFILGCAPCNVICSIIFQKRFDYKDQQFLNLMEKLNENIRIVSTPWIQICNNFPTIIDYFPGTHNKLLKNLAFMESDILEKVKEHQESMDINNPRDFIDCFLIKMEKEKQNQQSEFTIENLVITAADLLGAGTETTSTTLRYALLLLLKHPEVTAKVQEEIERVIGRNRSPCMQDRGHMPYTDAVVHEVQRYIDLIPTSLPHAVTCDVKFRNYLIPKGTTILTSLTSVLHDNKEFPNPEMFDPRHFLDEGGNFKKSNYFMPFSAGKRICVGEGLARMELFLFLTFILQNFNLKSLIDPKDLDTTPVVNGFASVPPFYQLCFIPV
Chain of Voltage-gated inwardly rectifying potassium channel KCNH2 (Homo sapiens) (Q12809 whole entry, looked up): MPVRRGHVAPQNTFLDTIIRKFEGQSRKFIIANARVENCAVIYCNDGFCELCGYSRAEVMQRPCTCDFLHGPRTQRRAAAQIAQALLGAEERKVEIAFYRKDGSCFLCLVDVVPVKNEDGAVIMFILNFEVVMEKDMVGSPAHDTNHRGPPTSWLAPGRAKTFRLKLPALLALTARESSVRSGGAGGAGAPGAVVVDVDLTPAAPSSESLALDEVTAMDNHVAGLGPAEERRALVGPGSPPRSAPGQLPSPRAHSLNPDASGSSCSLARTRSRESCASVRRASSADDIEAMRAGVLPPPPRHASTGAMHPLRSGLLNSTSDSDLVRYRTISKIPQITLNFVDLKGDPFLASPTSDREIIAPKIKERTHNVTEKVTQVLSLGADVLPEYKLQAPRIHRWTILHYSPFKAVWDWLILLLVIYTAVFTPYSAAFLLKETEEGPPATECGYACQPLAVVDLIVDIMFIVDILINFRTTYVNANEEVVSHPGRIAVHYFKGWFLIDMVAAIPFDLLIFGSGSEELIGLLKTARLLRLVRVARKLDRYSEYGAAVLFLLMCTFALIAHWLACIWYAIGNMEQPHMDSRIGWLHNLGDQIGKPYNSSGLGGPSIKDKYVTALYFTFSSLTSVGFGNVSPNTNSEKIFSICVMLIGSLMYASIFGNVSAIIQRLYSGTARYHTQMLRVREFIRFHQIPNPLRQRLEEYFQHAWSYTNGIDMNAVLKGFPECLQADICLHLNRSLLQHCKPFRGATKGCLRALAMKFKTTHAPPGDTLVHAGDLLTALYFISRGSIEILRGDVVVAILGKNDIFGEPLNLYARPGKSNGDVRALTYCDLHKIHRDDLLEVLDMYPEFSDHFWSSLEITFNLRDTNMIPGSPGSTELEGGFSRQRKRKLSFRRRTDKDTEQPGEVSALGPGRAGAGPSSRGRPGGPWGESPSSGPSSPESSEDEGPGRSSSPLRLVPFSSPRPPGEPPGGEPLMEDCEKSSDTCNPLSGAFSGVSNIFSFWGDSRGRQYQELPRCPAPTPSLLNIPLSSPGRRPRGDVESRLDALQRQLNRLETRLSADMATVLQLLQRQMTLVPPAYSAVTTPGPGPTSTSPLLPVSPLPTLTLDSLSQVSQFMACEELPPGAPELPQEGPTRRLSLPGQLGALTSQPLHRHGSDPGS
Chain of Cytochrome P450 1A2 (Homo sapiens) (P05177 whole entry, looked up): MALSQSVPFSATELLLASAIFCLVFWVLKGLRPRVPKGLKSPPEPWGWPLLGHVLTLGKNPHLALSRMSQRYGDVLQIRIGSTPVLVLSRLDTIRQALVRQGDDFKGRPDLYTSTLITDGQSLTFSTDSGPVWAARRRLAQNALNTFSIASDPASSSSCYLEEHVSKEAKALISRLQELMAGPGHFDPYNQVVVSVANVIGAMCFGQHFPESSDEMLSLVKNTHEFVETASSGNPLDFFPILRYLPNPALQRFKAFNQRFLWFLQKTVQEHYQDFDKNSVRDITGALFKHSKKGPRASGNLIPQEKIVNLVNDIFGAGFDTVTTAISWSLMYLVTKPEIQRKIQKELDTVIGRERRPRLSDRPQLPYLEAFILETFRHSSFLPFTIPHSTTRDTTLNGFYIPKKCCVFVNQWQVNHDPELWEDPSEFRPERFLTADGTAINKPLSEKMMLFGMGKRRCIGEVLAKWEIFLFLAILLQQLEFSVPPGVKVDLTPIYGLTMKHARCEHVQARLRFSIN
Chain of Cytochrome P450 3A4 (Homo sapiens) (P08684 whole entry, looked up): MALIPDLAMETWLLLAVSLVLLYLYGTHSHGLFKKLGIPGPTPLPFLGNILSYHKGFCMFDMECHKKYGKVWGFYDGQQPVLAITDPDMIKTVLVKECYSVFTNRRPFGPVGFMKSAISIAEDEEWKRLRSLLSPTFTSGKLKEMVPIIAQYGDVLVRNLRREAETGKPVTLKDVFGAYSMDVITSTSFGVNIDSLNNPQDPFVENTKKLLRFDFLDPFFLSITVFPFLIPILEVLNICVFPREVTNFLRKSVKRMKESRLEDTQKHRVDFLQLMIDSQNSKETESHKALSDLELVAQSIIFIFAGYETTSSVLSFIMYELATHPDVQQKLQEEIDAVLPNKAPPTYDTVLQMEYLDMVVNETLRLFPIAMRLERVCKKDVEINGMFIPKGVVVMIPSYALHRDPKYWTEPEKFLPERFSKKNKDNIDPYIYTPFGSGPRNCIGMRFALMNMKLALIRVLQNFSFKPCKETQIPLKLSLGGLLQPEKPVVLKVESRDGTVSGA

COC(=O)/C=C(\C)CCC=C(C)C
inactive: Potency [1] | Potency [4]
active: Potency [2] 25.2 µM | Potency [3] 39.9 µM | Potency [5] 31.7 µM

CC(C)(C)OC(=O)c1ccccc1C(=O)O
inactive: Potency [1] | Potency [2] | Potency [6] | Potency [4]

O=C(O)COc1ccc2ccccc2c1
inactive: Potency [1] | Potency [2] | Potency [6] | Potency [5]

CC(C)(C)C(=O)CCc1ccc(Cl)cc1
inactive: Potency [1] | Potency [4]
active: Potency [2] 7.1 µM | Potency [6] 22.4 µM

O=Cc1ccccc1S(=O)(=O)O
inactive: Potency [1] | Potency [2] | Potency [6]

C=CCN(CC=C)CC=C
inactive: Potency [1] | Potency [2] | Potency [6] | Potency [4] | Potency [5]

NC[C@H]1O[C@H](O[C@H]2[C@H](O)[C@@H](O[C@H]3O[C@H](CO)[C@@H](O)[C@H](N)[C@H]3O)[C@H](N)C[C@@H]2N)[C@H](N)[C@@H](O)[C@@H]1O
inactive: activity change, negative = inhibition [1] 0.727% [at 23.6 µM] | activity change, negative = inhibition [3] 16.5% [at 23.6 µM] | activity change, negative = inhibition [4] 1.37% [at 15.8 µM]

CC(O)C(CO)C(C)O (configuration not stated)
inactive: Potency [1] | Potency [3] | Potency [4] | Potency [5]
active: Potency [6] 32.1 µM

O=C1CCCc2c(O)cccc21
inactive: Potency [1] | Potency [3] | Potency [4] | Potency [5]
active: Potency [6] 34.7 µM

CC(=O)c1c(C)cc(C(C)(C)C)cc1C
inactive: Potency [1] | Potency [3]

CCCCCCCCCCCCCCBr
inactive: Potency [1] | Potency [3] | Potency [6] | Potency [4] | Potency [5]

C[Si](C)(C)O[Si](O)(O)O
inactive: Potency [1] | Potency [3] | Potency [6] | Potency [4] | Potency [5]

Cc1nnc(C(=O)NC(C)(C)c2nc(C(=O)NCc3ccc(F)cc3)c(O)c(=O)n2C)o1
inactive: Potency [1] | Potency [3] | Potency [6] | Potency [5]

C/C=C(\C)C(=O)OC/C=C(\C)CCC=C(C)C
inactive: Potency [1] | Potency [2] | Potency [4] | Potency [5]

Cc1ccc(Br)cc1
inactive: Potency [1] | Potency [3] | Potency [6] | Potency [4]
